# From article PMC7819943, “Rice protein-binding microarrays: a tool to detect cis-acting elements near promoter regions in rice”
# Over roughly 68,000 sequences, “fluorescence intensity (a.u.)” has its median near 9,100; the highest 2% begin near 16,000. Shown is part of a subset that was picked to be rich in the highest values.
# Target: OsWRKY34 (Oryza sativa, UniProt Q0JBA9 1-250)
# Test: protein-binding microarray (RPBM); PBS, 2% BSA, 51.3 ng/ul salmon testes DNA, 50 uM zinc acetate, 200 nM TF, 25 C, 1 h; high values mean tight binding
# Conditions: protein: recombinant; tags: N-terminal polyhistidine and DsRed monomer fusion (pET32a); label: CyDye5-dUTP incorporated in the synthesized complementary strand; 3' TTTTT single-stranded linker to array surface; dsDNA, one strand shown
# Method in brief: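 Per-feature fluorescence intensity (arbitrary units), read on an Axon 4000B scanner, is the binding signal. Transcription factors carrying an N-terminal polyhistidine tag and DsRed fusion were expressed in E. coli BL21-CodonPlus and purified on Ni–NTA. A custom Agilent array, made double-stranded by primer extension with Cy5-dUTP and blocked with 2% BSA, was incubated with 200 nM protein in PBS, 2% BSA, salmon testes DNA and 50 µM zinc acetate at 25 °C for 1 h and then washed.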
# Sequence of OsWRKY34 (Q0JBA9 entry or part of it): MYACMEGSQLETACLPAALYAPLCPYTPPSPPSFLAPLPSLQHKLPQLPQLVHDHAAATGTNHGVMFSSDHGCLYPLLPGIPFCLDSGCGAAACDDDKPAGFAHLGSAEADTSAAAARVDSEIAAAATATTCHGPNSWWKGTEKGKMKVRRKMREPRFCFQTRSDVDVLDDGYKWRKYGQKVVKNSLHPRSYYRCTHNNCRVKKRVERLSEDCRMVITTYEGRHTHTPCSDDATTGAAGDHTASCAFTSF
row,Sequence,binding signal
1,ACTTAGGAGAGATTGCCTGAGTGCCATCTTTTTTGTATCTCGGAGTCACCTAGTGCAG,8960 fluorescence intensity (a.u.)
2,CGGAACCGCTCCTCGAGAAGCTCTCGAATTCCTCGTCGTCCGGAGTCACCTAGTGCAG,9310 fluorescence intensity (a.u.)
3,AGAGAGAGGTTGCTGTTTCGATGCGTATTTCTGCAGCTTTCGGAGTCACCTAGTGCAG,10100 fluorescence intensity (a.u.)
4,TACTTTATCCGCGGCGGGTAGCTGGGGAGGGAGGGGAGGCCGGAGTCACCTAGTGCAG,22500 fluorescence intensity (a.u.)
5,CCTCCTCTCCCTTTTCTGCTGTTTCTCTCTCTCACACACTCGGAGTCACCTAGTGCAG,8470 fluorescence intensity (a.u.)
6,CCCACCTCGCTGTCGTTTCTTCCTCTGGCTGGTCGCGTTGCGGAGTCACCTAGTGCAG,12700 fluorescence intensity (a.u.)
7,CTGGGAGGGAGGGGAGGGAGCGCCGCCTTTGCCACTATCGCGGAGTCACCTAGTGCAG,16900 fluorescence intensity (a.u.)
8,CCGCTCGTCTTCCACTGCAGCCCAGCTCCCGTTCTTTCAACGGAGTCACCTAGTGCAG,16500 fluorescence intensity (a.u.)
9,AGATGAGAGGTTTGGTTGGTTGGATGGTGGGGAGCGCCCGCGGAGTCACCTAGTGCAG,10400 fluorescence intensity (a.u.)
10,GTGTTCATTGCTAGTTGCATTGTGGTTTTCTAGTTAATTACGGAGTCACCTAGTGCAG,9000 fluorescence intensity (a.u.)
11,GCTTACTGGTTATGGTTGGTAGGGTTGGACGTGTAACAGACGGAGTCACCTAGTGCAG,20900 fluorescence intensity (a.u.)
12,GTAAACTTATTCTTTGGGCGTTGTTATTATTTGGGGCAATCGGAGTCACCTAGTGCAG,11400 fluorescence intensity (a.u.)
13,CGGCGGAGGAGGAGGAGGAGGGGTGGGGAAGAAGAGGGGACGGAGTCACCTAGTGCAG,22800 fluorescence intensity (a.u.)
14,CCGGTCGTTTCCCGTATTGTTGGCATATATGTACACGGAGCGGAGTCACCTAGTGCAG,8030 fluorescence intensity (a.u.)
15,CAGGCGACCACCTCCAGCTCCGCGCCATCTCCATGTCATCCGGAGTCACCTAGTGCAG,10800 fluorescence intensity (a.u.)
16,GTCGCCGCCTCCTCCTCTCCATCTCCGCTGCTATTATTGCCGGAGTCACCTAGTGCAG,12900 fluorescence intensity (a.u.)
17,TGAGCCTTGCTCGTCGGCGGCGAGGTGGGGTGGGGCGGGGCGGAGTCACCTAGTGCAG,20800 fluorescence intensity (a.u.)
18,GCGTTACATACATCCTTATTATGTTGTTCATGTTTATAAACGGAGTCACCTAGTGCAG,8240 fluorescence intensity (a.u.)
19,GGTTGGTGCTGTATTGTTTGAGGGGAGGGGATTCCATTTTCGGAGTCACCTAGTGCAG,47400 fluorescence intensity (a.u.)
20,CCTGTCATGGAGGATGTTTCCTGAAGTTTCAGAGCTGTATCGGAGTCACCTAGTGCAG,8310 fluorescence intensity (a.u.)
21,GTTTAGTTGATTTCAGGGCCAGTTCTTGTGGGGTTTTCAACGGAGTCACCTAGTGCAG,8490 fluorescence intensity (a.u.)

row,Sequence,binding signal
1,TGATTGCCTTCTCGATTTTGTTTGTCATTGCGTCTTTGCACGGAGTCACCTAGTGCAG,8190 fluorescence intensity (a.u.)
2,CTACGATACACCGCTTGTTTCTGTTTTTCTTATCTAGGAACGGAGTCACCTAGTGCAG,9180 fluorescence intensity (a.u.)
3,GGATTGGGGAGTGATTCGGTTTGTTCTTGATTTTGATTTTCGGAGTCACCTAGTGCAG,15700 fluorescence intensity (a.u.)
4,CCACACCACAGTCGCCTCTCTCCTCTTTCACCGAGAAGCGCGGAGTCACCTAGTGCAG,8150 fluorescence intensity (a.u.)
5,AATGTTTGACACCGTTGATTTTTTTAGCACATGTTTCACCCGGAGTCACCTAGTGCAG,8960 fluorescence intensity (a.u.)
6,GCTTTTGGCTGTGGTGGGTGCTTGTGGGTGGAGAGAGAGACGGAGTCACCTAGTGCAG,19300 fluorescence intensity (a.u.)
7,CCTGCCCGGTGTGCTGTGACTTGCCGTTATCGTCACCGTTCGGAGTCACCTAGTGCAG,10200 fluorescence intensity (a.u.)
8,CCCCATCAACCTCCTCTTCTTCTTCGCCTCGTCTCGTCTTCGGAGTCACCTAGTGCAG,9670 fluorescence intensity (a.u.)
9,TGGAAAGAGGAGGGCGGGGAGAGGACTGGGGAGGGCGGGGCGGAGTCACCTAGTGCAG,17700 fluorescence intensity (a.u.)
10,TACGCTGTGATCCCCGTCTTCAATTTCTCGTTCGCTCTCACGGAGTCACCTAGTGCAG,12800 fluorescence intensity (a.u.)
11,CTTTCTGATCACCAACTCCGCTCCTTTTAATCGCAACTACCGGAGTCACCTAGTGCAG,9660 fluorescence intensity (a.u.)
12,GAGTTATCCTCACCACCCACCGCTCGTCGCCTCCACTCCGCGGAGTCACCTAGTGCAG,8120 fluorescence intensity (a.u.)
13,GCTCGGCGGCGCCGCGGCGGCGGTGGCGGAGGCGGGGATGCGGAGTCACCTAGTGCAG,8910 fluorescence intensity (a.u.)
14,TCATCCGGTGCCTGTTGTCTCTTTCTTCTCTCTCACATACCGGAGTCACCTAGTGCAG,16600 fluorescence intensity (a.u.)
15,TTGCATTTGAAGACATGTAGTGTGTAGGGTGGGTTCTATTCGGAGTCACCTAGTGCAG,13500 fluorescence intensity (a.u.)
16,GCTGCGCACCTAATGCTACTGTTTTGTTAGTATTTATTTACGGAGTCACCTAGTGCAG,8460 fluorescence intensity (a.u.)
17,GAATGTTGATGCTGTTGATGCATGCACCTGCCGAAGGCCGCGGAGTCACCTAGTGCAG,9170 fluorescence intensity (a.u.)
18,TTTAGACTTCTTCCAACTGGAATGCGTTTGACCCTAACCACGGAGTCACCTAGTGCAG,8180 fluorescence intensity (a.u.)
19,AGTTTCAGTAGCCTCGCCGATCGACTTGCCACACCGCCGTCGGAGTCACCTAGTGCAG,9260 fluorescence intensity (a.u.)
20,TTTTACCAACTTTCTTAATACTCGTGTCCACCTAAAAAATCGGAGTCACCTAGTGCAG,8440 fluorescence intensity (a.u.)
21,CTGAAGATTGGATCTAAACTTTGTATCTAAACACAGCCATCGGAGTCACCTAGTGCAG,64300 fluorescence intensity (a.u.)

row,Sequence,binding signal
1,CCACCAATCCACCACCGCCACGCCACTTCACCCTTGTTTTCGGAGTCACCTAGTGCAG,9810 fluorescence intensity (a.u.)
2,ACTCACAGAAAGCGTCGGGGCGGGTCTGGGAGGGCTTGCGCGGAGTCACCTAGTGCAG,9140 fluorescence intensity (a.u.)
3,TCCACACACCCCGCTTGCTAACCAACCGTGACACGCAACCCGGAGTCACCTAGTGCAG,10100 fluorescence intensity (a.u.)
4,TGCGTCCCTCTTCCTTCATTCTCCTGACGCCTAGGGCCCACGGAGTCACCTAGTGCAG,8280 fluorescence intensity (a.u.)
5,TGTTCTTGTTTGTGTTTTCTTCTTCGTCTCCGGCGACGGCCGGAGTCACCTAGTGCAG,10000 fluorescence intensity (a.u.)
6,TTCTTTTCGGTTGATTGTTTTTCTTTGTATTTCAGTGTTGCGGAGTCACCTAGTGCAG,9180 fluorescence intensity (a.u.)
7,TGTTTTATTTTTAGGATACTTCTACCTTTTTTCGCTTTGACGGAGTCACCTAGTGCAG,9510 fluorescence intensity (a.u.)
8,ACCGACTCAAAAACCTAACGGCACTTTTTTTATTTTCAACCGGAGTCACCTAGTGCAG,10600 fluorescence intensity (a.u.)
9,GTGTTGTGGTTTACTGAATTGATGTTTGGCTTAAGTGATGCGGAGTCACCTAGTGCAG,11800 fluorescence intensity (a.u.)
10,GGGGTGACATTTCAATTGTTTTTCTCTTATATTTGTAATCCGGAGTCACCTAGTGCAG,20100 fluorescence intensity (a.u.)
11,TTCGTTTTTCTTTTTTTTTTGATGGGGAGGTTGTAAAATGCGGAGTCACCTAGTGCAG,13800 fluorescence intensity (a.u.)
12,GCATGGTGGCGGCGGGAAGGAGGAGTGGGGCGGCGGGTGCCGGAGTCACCTAGTGCAG,16100 fluorescence intensity (a.u.)
13,TCCTCTTCGCCGGCTGCCGCTCCTCTCCCCGCTCGTCTTTCGGAGTCACCTAGTGCAG,9440 fluorescence intensity (a.u.)
14,GAGTGTAACGGGTGGGGTGGTTTGGAAGGTGATGAGGTATCGGAGTCACCTAGTGCAG,11300 fluorescence intensity (a.u.)
15,ATTTGACACCGTTAACCTTTTAGCACATGTTTGACCGTTCCGGAGTCACCTAGTGCAG,11900 fluorescence intensity (a.u.)
16,TTGGCGGTGGAGGCGGTGGTGGCTTTGGAGGAGACGGTGGCGGAGTCACCTAGTGCAG,8650 fluorescence intensity (a.u.)
17,ACTCTATTTAGATATTTTCCCACGCATCCGTCTCCTCCTCCGGAGTCACCTAGTGCAG,9420 fluorescence intensity (a.u.)
18,CCTCATCCCGTCCAGCGTTCACCCGACGTCGCCCGTCGCACGGAGTCACCTAGTGCAG,10500 fluorescence intensity (a.u.)
19,GGAGGTGGGGATGGTGGGAGGTTTTGGTTTGGTAAAATAGCGGAGTCACCTAGTGCAG,19800 fluorescence intensity (a.u.)
20,TCGTCGTGTTCGTGTTTTTTTTCTTCCAATCTGCGCGCGTCGGAGTCACCTAGTGCAG,8990 fluorescence intensity (a.u.)
21,CTGTATTCATTAGGGTGGGACTGTATACTATAGTTATTATCGGAGTCACCTAGTGCAG,15700 fluorescence intensity (a.u.)

row,Sequence,binding signal
1,TACCGTCGTGCTCCATCAATTCCATCTCCACGTGTTATTGCGGAGTCACCTAGTGCAG,10900 fluorescence intensity (a.u.)
2,CCACAGCGCCTCCACTGCCTGCAGGGACGCCACCGCTACCCGGAGTCACCTAGTGCAG,8450 fluorescence intensity (a.u.)
3,TTCATATACACATATAGTTTTACATATTTCATATTTTTTTCGGAGTCACCTAGTGCAG,9360 fluorescence intensity (a.u.)
4,CACACTATAGCTAGTACTAGTACTAGTACTACTTAAACTACGGAGTCACCTAGTGCAG,8120 fluorescence intensity (a.u.)
5,ACCGAATCCGAATCCCGCGTTTCTTTGTTGCGCGCGCGACCGGAGTCACCTAGTGCAG,10100 fluorescence intensity (a.u.)
6,TTGCAAAATTTAAAATTATGTTGTCATTGTAATATATTTTCGGAGTCACCTAGTGCAG,8440 fluorescence intensity (a.u.)
7,CGTCCGGCCGCGAAACCGAGCCTTCTGACCACCGCCGAAACGGAGTCACCTAGTGCAG,8050 fluorescence intensity (a.u.)
8,ATATGTCTGACTTGTACTTTTATGTTATTTTTCCTCTAATCGGAGTCACCTAGTGCAG,13900 fluorescence intensity (a.u.)
9,TTTTCTCCTTTCGCGTTGCGTCCGCGATCCGATCGATCGACGGAGTCACCTAGTGCAG,9560 fluorescence intensity (a.u.)
10,ATATGTCAAGTTTGGTGGATATAGTTGTTTGGCCTTTTACCGGAGTCACCTAGTGCAG,11700 fluorescence intensity (a.u.)
11,GGTCATACTCTCTTCGTCCCATTTAATGTACAATCATGCTCGGAGTCACCTAGTGCAG,8860 fluorescence intensity (a.u.)
12,ATTTGTCATTTTTTCTATGTGTATATGTTGTATTTTGAGCCGGAGTCACCTAGTGCAG,8430 fluorescence intensity (a.u.)
13,CGACAGTTTCCTTTTTCGCGACCACTTCCGATCTCCTAAACGGAGTCACCTAGTGCAG,17000 fluorescence intensity (a.u.)
14,GGCTGTTGGGTTTGTGGGCTTGTGCTAGGCGTCCCAGCTACGGAGTCACCTAGTGCAG,17800 fluorescence intensity (a.u.)
15,CCGCTGCCGCTTCCGCTTCCGCTTCTTCCGTTCTGGAGACCGGAGTCACCTAGTGCAG,10400 fluorescence intensity (a.u.)
16,TTTTTACACGCGTTTTTTTTACATTGTCGTTTTTTTTTTGCGGAGTCACCTAGTGCAG,13500 fluorescence intensity (a.u.)
17,ATTCAGTGGATCCTGCTGCTCAAACTTTGCTGACTGAATTCGGAGTCACCTAGTGCAG,8820 fluorescence intensity (a.u.)
18,GAGATATCGTTGACTTTTAGCATAACATAGACCATTCAGCCGGAGTCACCTAGTGCAG,18300 fluorescence intensity (a.u.)
19,ATCCCAATCCATGATCCAGCCATTCATCATCTGCATATATCGGAGTCACCTAGTGCAG,9790 fluorescence intensity (a.u.)
20,TGGATTTATTTATTCTTGTTCTTTTTCTCGAAAATTTCCACGGAGTCACCTAGTGCAG,8640 fluorescence intensity (a.u.)
21,GCATCGACCGCGCGCGTATACGTTAACGCTCACCTTTGTTCGGAGTCACCTAGTGCAG,9420 fluorescence intensity (a.u.)
